Data from PubChem BioAssay (Tox21).
Inconclusive results are not listed. Activity calls are given as the source filed them. Unless noted, calls come from the whole dose curve.

Key:
[1] = Nuclear factor erythroid 2-related factor 2/antioxidant responsive element (Nrf2/ARE) small molecule agonists: luciferase reporter gene qHTS assay in human keratinocytes (AID 1919969); note: nearly all actives have a fitted effect of over 35% in size; note: potency is the fitted concentration of half-maximal effect
[2] = target: Gonadotropin-releasing hormone receptor (Homo sapiens) (UniProt P30968); experiment: Human gonadotropin-releasing hormone receptor (GnRHR) small molecule agonists, calcium flux assay in GnRHR-HEK293 cells (AID 1920063); note: nearly all actives have a fitted effect of over 35% in size
Summary of the method: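 Agonist mode: compounds at 15 concentrations, in triplicate, went onto calcium dye-loaded GnRHR-HEK293 cells. Intracellular calcium was then followed as 480/540 nm fluorescence at 1 s intervals over 3 min.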

[3] = target: KiSS-1 receptor (Homo sapiens) (UniProt Q969F8); experiment: Human kisspeptin (KISS1R) small molecule agonists, calcium flux assay in KISS1R-HEK293 cells (AID 1920064; active = well fitted activation curve with a large enough effect in the repeat runs)
Summary of the method: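 Agonist mode: intracellular calcium rise tracked at 1 s intervals over 3 min (480/540 nm) immediately after compound addition to dye-loaded KISS1R-HEK293 stable cells. Each compound tested at 15 concentrations in triplicate.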

[4] = G protein-coupled receptor (GPCR) small molecule agonists, calcium flux assay: HEK293 wild type cell line counter screen (AID 1920065)
Summary of the method: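 Calcium flux counter screen: compound added in agonist mode at 15 concentrations in triplicate to dye-loaded parental HEK293 cells. Fluorescence (480/540) read kinetically for 3 min; ATP served as positive control.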

[5] = p53 small molecule agonists, cell-based qHTS assay with human liver microsomes (AID 1963577);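 note: p53 response element beta-lactamase reporter cells with liver microsomes plus NADPH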
Summary of the method: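 16 h, 37 C exposure of p53RE-bla cells to compounds with human liver microsomes and NADPH (0.5 mg/mL final each); detection via LiveBLAzer mixture, 2 h dark at room temperature.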

[6] = p53 small molecule agonists, cell-based qHTS assay with rat liver microsomes (AID 1963578)
Summary of the method: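 With rat liver microsomes and NADPH present (0.5 mg/mL final each), p53RE-bla cells are treated with compound for 16 h at 37 C. LiveBLAzer detection mixture is then applied for 2 h at room temperature in the dark.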

[7] = p53 small molecule agonists, cell-based qHTS assay with human liver microsomes: qHTS cell viability counter screen (AID 1963579); note: nearly all actives have a fitted effect of over 45% in size
Summary of the method: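 In this multiplexed counter screen, the reporter plates were subsequently treated with CellTiter-Glo so that cell viability, reflected by luminescence, could be recorded for p53RE-bla cells dosed 16 h with compounds under microsomal activation (HLM and NADPH).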

[8] = p53 small molecule agonists, cell-based qHTS assay with rat liver microsomes: qHTS cell viability counter screen (AID 1963580); note: nearly all actives have a fitted effect of over 45% in size
Summary of the method: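 After the beta-lactamase ratio was read, CellTiter-Glo was added to the same wells and luminescence measured at 30 min; cells had been treated 16 h at 37 C with compounds, rat liver microsomes and NADPH (0.5 mg/mL final each).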

[9] = p53 small molecule agonists, cell-based qHTS assay: qHTS cell viability counter screen (AID 1963581); note: nearly all actives have a fitted effect of over 45% in size
Summary of the method: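 Counter screen read by CellTiter-Glo luminescence (ATP content, 30 min at room temperature), run in the same wells as the beta-lactamase reporter read. HCT-116 p53RE-bla cells saw compounds for 16 h at 37 C.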

[10] = p53 small molecule agonists, cell-based qHTS assay (AID 1963582; active = well fitted activation curve with a large enough effect in the signal ratio in the repeat runs, not every such curve was filed as active; the % refers to the signal ratio)
Summary of the method: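 Read-out is beta-lactamase FRET fluorescence after 2 h at room temperature with LiveBLAzer B/G substrate. p53 response element-bla cells were treated 16 h at 37 C with compounds in DMSO, added 5 h after seeding.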

[11] = target: 5-hydroxytryptamine receptor 2A (Homo sapiens) (UniProt P28223); experiment: 5-hydroxytryptamine receptor 2A (HTR2A) small molecule agonists, cell-based qHTS assay (AID 1963587); note: nearly all actives have a fitted effect of over 30% in size; note: potency is the fitted concentration of half-maximal effect
Summary of the method: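 CHO cells stably expressing human HTR2A, plated 18 h, loaded with calcium dye 1 h at 37 C. Agonist mode: compounds added and intracellular calcium fluorescence recorded kinetically for 2 min at 1 sec intervals.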

[12] = target: Muscarinic acetylcholine receptor M1 (Homo sapiens) (UniProt P11229); experiment: Cholinergic receptor muscarinic 1 (CHRM1) small molecule antagonists, cell-based qHTS assay (AID 1963588); note: nearly all actives have a fitted effect of over 40% in size; note: potency is the fitted concentration of half-maximal effect
Summary of the method: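 Compounds were tested at 15 concentrations in three independent runs. Dye-loaded CHRM1-CHO cells were exposed 5 min at room temperature before stimulation by acetylcholine added at 50nM. Intracellular calcium was read kinetically on FDSS for 3 min.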

[13] = target: Muscarinic acetylcholine receptor M1 (Homo sapiens) (UniProt P11229); experiment: Cholinergic receptor muscarinic 1 (CHRM1) small molecule agonists, cell-based qHTS assay (AID 1963589); note: nearly all actives have a fitted effect of over 35% in size
Summary of the method: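 Agonist-mode calcium-flux screen: compounds at 15 concentrations, three independent runs, were pin-transferred onto dye-loaded human CHRM1-CHO cells. Fluorescence was then recorded kinetically every second over minutes.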

[14] = cAMP Responsive Elements (CRE) small molecule antagonists, cell-based qHTS assay (AID 1963591; active = well fitted inhibition curve with a large enough effect in the signal ratio in the repeat runs, not every such curve was filed as active; the % refers to the signal ratio)
Summary of the method: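 Antagonist mode: compounds are added alongside the adenylyl cyclase activator NKH477 (0.25 uM final) to CRE-bla HEK293T cells for 3 h. LiveBLAzer FRET substrate, 2 h at room temperature, reports bla expression.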

[15] = target: Beta-2 adrenergic receptor (Homo sapiens) (UniProt P07550); experiment: Adrenergic beta2 receptor (ADRB2) small molecule antagonists, cell-based qHTS assay (AID 1963592); note: nearly all actives have a fitted effect of over 50% in size; note: potency is the fitted concentration of half-maximal effect
Summary of the method: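 Assay format: CHO-ADRB2 cells, 18-20hr seeding at 37C/5% CO2, then compound plus 1nM isoproterenol agonist mix for 0.5hr RT. Homogeneous time-resolved fluorescence cAMP detection after 1hr, expressed as 665/615 nm ratio.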

[16] = target: Beta-2 adrenergic receptor (Homo sapiens) (UniProt P07550); experiment: Adrenergic beta2 receptor (ADRB2) small molecule agonists, cell-based qHTS assay (AID 1963593);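 note: CHO cells stably overexpressing human ADRB2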
Summary of the method: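 CHO cells stably over-expressing ADRB2 were plated overnight at 37C, then dosed with compounds plus a stimulation mix containing 100uM IBMX and 25uM Ro-20-1724 for 0.5hr at room temperature. cAMP was measured by HTRF competition, 1hr.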

[17] = target: D(2) dopamine receptor (Homo sapiens) (UniProt P14416); experiment: Dopamine D2 receptor (DRD2) small molecule agonists, cell-based qHTS assay (AID 1963594); note: nearly all actives have a fitted effect of over 35% in size
Summary of the method: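 HEK293 cells stably expressing human DRD2, pre-treated with PDE inhibitor Ro20-1724 (0.1 mM final) and compound 10 min at room temperature, then stimulated with NKH477 (200nM […]) for 30 min. cAMP read by HTRF (665/620 nm).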

[18] = target: D(2) dopamine receptor (Homo sapiens) (UniProt P14416); experiment: Dopamine D2 receptor (DRD2) small molecule antagonists, cell-based qHTS assay (AID 1963595; active = well fitted inhibition curve with a large enough effect in the signal ratio in the repeat runs, with a control signal flat; the % refers to the signal ratio; note: potency is the fitted concentration of half-maximal effect)
Summary of the method: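 DRD2-HEK293; 0.1 mM Ro20-1724; cpd 10 min RT; NKH477 200 nM + quinpirole 12 nM, 30 min RT; HTRF cAMP (cAMP-d2/anti-cAMP cryptate), 665/620 nm ratio after 1 h.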

[19] = target: 5-hydroxytryptamine receptor 2A (Homo sapiens) (UniProt P28223); experiment: 5-hydroxytryptamine receptor 2A (HTR2A) small molecule antagonists, cell-based qHTS assay (AID 1963586); note: nearly all actives have a fitted effect of over 45% in size; note: potency is the fitted concentration of half-maximal effect
Summary of the method: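 CHO cells stably expressing human HTR2A were plated for 18 h at 37 C, then loaded with calcium dye for 1 h. Compounds were preincubated 5 min at room temperature before DOI (4 nM solution) was added. Kinetic fluorescence was read for 3 min.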

[20] = cAMP Responsive Elements (CRE) small molecule agonists, cell-based qHTS assay (AID 1963590)
Summary of the method: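 Agonist mode: compound added to CRE-bla HEK 293T cells (2,000/well, 18 h after plating) for 3 h at 37 C/5% CO2. Reporter activity detected via FRET beta-lactamase substrate, 2 h room-temperature loading.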

Measured: Potency

Chain of 5-hydroxytryptamine receptor 2A (Homo sapiens) (P28223 whole entry, looked up): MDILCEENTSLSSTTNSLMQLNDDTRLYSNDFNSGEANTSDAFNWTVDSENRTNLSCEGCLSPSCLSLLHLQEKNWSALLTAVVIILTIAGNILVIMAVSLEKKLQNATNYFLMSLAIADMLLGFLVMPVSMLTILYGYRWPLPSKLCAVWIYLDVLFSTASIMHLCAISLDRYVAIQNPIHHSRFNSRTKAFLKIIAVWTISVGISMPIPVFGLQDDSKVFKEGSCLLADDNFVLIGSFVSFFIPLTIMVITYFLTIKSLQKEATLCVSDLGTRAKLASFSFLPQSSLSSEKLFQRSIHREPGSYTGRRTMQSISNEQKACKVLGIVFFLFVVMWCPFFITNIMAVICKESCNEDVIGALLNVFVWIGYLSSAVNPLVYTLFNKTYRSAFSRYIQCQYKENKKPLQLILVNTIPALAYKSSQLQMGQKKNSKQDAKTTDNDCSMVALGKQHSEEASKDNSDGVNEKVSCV
Chain of Muscarinic acetylcholine receptor M1 (Homo sapiens) (P11229 whole entry, looked up): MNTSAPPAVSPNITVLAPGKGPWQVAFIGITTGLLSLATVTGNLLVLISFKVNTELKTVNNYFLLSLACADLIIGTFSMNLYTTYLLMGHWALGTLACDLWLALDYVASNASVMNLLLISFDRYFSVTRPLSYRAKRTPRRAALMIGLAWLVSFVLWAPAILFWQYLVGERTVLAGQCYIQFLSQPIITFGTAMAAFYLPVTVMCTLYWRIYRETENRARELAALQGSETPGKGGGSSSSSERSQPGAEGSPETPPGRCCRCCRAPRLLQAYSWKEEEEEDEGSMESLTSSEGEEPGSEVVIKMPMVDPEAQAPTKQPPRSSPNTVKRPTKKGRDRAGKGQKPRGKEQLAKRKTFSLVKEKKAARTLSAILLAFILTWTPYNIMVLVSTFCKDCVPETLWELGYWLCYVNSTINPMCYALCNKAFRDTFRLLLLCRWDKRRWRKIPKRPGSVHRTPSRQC
Chain of Beta-2 adrenergic receptor (Homo sapiens) (P07550 whole entry, looked up): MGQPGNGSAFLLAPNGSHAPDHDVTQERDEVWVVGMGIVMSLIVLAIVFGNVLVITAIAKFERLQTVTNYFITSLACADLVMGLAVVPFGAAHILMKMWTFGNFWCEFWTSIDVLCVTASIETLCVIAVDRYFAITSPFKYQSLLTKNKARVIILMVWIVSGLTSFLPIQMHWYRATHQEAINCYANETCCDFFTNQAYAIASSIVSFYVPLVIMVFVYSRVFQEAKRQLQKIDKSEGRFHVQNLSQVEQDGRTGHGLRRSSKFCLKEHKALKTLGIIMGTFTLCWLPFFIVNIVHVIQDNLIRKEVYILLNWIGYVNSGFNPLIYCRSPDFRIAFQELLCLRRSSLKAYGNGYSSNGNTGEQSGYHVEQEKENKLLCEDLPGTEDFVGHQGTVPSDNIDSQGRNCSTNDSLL
Chain of KiSS-1 receptor (Homo sapiens) (Q969F8 whole entry, looked up): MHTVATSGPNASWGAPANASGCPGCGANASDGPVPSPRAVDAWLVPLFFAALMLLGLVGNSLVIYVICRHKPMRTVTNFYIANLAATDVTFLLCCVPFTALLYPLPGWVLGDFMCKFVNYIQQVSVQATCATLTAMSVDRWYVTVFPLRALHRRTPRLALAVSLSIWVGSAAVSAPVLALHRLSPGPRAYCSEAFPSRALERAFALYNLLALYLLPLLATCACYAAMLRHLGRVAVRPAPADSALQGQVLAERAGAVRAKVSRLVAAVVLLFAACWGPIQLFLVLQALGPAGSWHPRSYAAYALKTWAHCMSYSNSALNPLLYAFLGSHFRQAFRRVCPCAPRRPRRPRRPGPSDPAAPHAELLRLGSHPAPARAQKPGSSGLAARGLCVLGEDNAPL
Chain of Gonadotropin-releasing hormone receptor (Homo sapiens) (P30968 whole entry, looked up): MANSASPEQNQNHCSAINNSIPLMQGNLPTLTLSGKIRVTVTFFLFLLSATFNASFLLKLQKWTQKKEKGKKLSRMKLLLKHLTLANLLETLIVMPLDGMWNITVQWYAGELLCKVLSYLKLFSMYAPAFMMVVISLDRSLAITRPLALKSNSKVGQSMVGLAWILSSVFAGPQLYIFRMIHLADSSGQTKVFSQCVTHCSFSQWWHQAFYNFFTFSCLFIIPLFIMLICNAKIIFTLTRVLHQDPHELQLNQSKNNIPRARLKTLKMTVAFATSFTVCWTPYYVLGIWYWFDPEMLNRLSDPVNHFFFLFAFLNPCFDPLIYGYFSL
Chain of D(2) dopamine receptor (Homo sapiens) (P14416 whole entry, looked up): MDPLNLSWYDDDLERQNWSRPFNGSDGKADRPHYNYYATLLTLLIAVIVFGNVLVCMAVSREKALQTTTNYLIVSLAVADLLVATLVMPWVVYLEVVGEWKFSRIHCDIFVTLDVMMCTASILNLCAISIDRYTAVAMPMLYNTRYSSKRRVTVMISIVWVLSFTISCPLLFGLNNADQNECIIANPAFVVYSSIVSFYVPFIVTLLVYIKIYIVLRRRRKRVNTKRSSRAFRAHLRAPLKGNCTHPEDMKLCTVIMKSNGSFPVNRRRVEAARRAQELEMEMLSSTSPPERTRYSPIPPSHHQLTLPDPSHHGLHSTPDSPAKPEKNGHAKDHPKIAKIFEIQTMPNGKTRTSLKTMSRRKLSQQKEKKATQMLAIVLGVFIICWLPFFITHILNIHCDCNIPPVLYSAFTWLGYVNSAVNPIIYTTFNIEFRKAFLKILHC

Brc1ccc(Oc2ccc(Br)cc2Br)c(Br)c1
active: [1] 6.12 µM
not listed: [19] | [20]
inactive: all other assays above

CCCN(CC1CC1)c1c([N+](=O)[O-])cc(C(F)(F)F)cc1[N+](=O)[O-]
active: [1] 48.6 µM
not listed: [16]
inactive: all other assays above

NC1=NC(=O)C(c2ccccc2)O1 (stereo not drawn)
not listed: [8] | [11] | [12] | [13] | [16] | [17] | [19] | [20]
inactive: all other assays above

COC(C)(C)CCC[C@H](C)C/C=C/C(C)=C/C(=O)OC(C)C
active: [1] 61.1 µM
not listed: [5] | [10] | [13] | [14] | [20]
inactive: all other assays above

Cc1cc(C2CC2)nc(Nc2ccccc2)n1
active: [1] 68.6 µM | [12] 14.9 µM | [15] 54.5 µM
not listed: [8] | [10] | [14] | [16] | [20]
inactive: all other assays above

O=C(Nc1ccccc1)Nc1ccnc(Cl)c1
not listed: [5] | [8] | [9] | [10] | [14] | [19] | [20]
inactive: all other assays above

COC(=O)N(C(=O)N1COC2(C(=O)OC)Cc3cc(Cl)ccc3C2=N1)c1ccc(OC(F)(F)F)cc1 (stereo not drawn)
not listed: [5] | [8] | [13] | [19]
inactive: all other assays above

O=[N+]([O-])c1c2ccccc2cc2ccccc12
active: [1] 21.4 µM
inactive: [2] | [3] | [4] | [6] | [7] | [8] | [11] | [12] | [13] | [17]

NCC1(CC(=O)O)CCCCC1
not listed: [6] | [7] | [8] | [11] | [12] | [13] | [14] | [19]
inactive: all other assays above

Cc1cc(C)c(C(=O)P(=O)(c2ccccc2)c2ccccc2)c(C)c1
active: [19] 10.6 µM | [11] 24.5 µM
not listed: [7] | [9] | [10] | [14] | [16] | [20]
inactive: all other assays above

CC(O)C#N (stereo not drawn)
active: [1] 61.1 µM
not listed: [8] | [10] | [12] | [13]
inactive: all other assays above

C[C@H]1CCC[C@H](O)CCCCCc2cc(O)cc(O)c2C(=O)O1
not listed: [5] | [11] | [15] | [16] | [19] | [20]
inactive: all other assays above

CN1C[C@H](CNC(=O)OCc2ccccc2)C[C@@H]2c3cccc4c3c(cn4C)C[C@H]21
active: [18] 10.6 µM
inactive: [1] | [2] | [3] | [4] | [6] | [7] | [8] | [9] | [10] | [17]

O=C(CBr)Nc1ccc(Cl)cc1C(=O)c1ccccc1F
not listed: [7] | [9] | [10] | [14] | [16]
inactive: all other assays above

COc1ccccc1N1CCNCC1
active: [19] 0.729 µM | [11] 1.69 µM | [15] 13.3 µM
not listed: [6] | [7] | [16] | [17]
inactive: all other assays above

O=C(NC(=O)c1c(F)cccc1F)Nc1ccc(Oc2ccc(C(F)(F)F)cc2Cl)cc1F
not listed: [7] | [10] | [14] | [18] | [19] | [20]
inactive: all other assays above

C#CC1(O)CCCCC1
not listed: [6] | [7] | [20]
inactive: all other assays above
